Bioassay records deposited in PubChem BioAssay by National Center for Advancing Translational Sciences (NCATS).
In the library only some 11% were active in any assay of this set; here they are far more common.
JMJD2A Tudor = qHTS Assay for Inhibitors of JMJD2A-Tudor Domain | Lysine-specific demethylase 4A (Homo sapiens), O75164 | AlphaScreen JMJD2A-Tudor / H3K4me3 peptide binding | Potency, µM (highest dose often 114 µM), most hits filed as inhibitors | actives 4.4% (n = 390,000); note: nearly all actives have a fitted effect of over 50% in size
Target sequence (O75164 whole entry, looked up, the tested form may be a part): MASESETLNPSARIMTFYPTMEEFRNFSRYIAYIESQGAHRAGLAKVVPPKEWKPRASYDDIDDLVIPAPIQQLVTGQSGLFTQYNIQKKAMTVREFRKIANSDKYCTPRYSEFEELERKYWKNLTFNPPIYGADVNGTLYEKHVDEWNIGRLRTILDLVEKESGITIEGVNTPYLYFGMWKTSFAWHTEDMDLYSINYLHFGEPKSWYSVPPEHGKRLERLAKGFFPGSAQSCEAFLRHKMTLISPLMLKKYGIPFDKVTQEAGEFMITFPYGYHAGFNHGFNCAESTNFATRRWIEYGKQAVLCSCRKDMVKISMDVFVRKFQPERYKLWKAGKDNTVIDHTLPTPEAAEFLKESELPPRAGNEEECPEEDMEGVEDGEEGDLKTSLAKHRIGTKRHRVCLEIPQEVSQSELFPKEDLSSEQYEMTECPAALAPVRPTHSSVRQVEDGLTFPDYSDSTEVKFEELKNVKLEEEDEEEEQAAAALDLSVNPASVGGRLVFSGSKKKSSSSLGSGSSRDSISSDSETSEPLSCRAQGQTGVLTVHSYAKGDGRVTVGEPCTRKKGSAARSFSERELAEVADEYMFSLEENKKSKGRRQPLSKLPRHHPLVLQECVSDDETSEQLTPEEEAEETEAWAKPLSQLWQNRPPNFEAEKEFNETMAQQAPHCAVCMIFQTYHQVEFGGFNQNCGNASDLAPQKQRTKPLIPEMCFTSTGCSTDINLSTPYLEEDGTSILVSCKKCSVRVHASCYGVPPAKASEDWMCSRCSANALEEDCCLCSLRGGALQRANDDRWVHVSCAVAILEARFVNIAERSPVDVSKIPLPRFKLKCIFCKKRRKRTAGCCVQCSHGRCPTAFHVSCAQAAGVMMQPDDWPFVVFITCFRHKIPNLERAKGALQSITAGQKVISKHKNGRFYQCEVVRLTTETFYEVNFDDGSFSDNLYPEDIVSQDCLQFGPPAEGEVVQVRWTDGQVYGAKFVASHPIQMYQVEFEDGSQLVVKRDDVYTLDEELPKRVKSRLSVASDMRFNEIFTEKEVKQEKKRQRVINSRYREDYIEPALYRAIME
G9a block = qHTS Assay for Inhibitors of Histone Lysine Methyltransferase G9a; G9a H3K9 monomethylation, AlphaScreen, 2 h; Potency, µM (top dose mostly 102 µM), usual class: inhibitors; actives 8.8% (n = 350,000); note: nearly all actives have a fitted effect of over 75% in size
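Quantitative HTS format: methyltransferase activity on a biotin-tagged H3K9 peptide is measured by AlphaScreen, using a rabbit anti-monomethyl-H3K9 antibody with streptavidin donor and anti-IgG acceptor beads. Final levels are 20 nM enzyme, 500 nM peptide, 20 uM SAM; 2 h RT.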
L3MBTL1 block = qHTS Assay for the Inhibitors of L3MBTL1; AlphaScreen L3MBTL1–H3K9me1 peptide binding; Potency, µM (top dose mostly 57.1 µM), hits mostly inhibitors; actives 0.66% (n = 230,000); note: nearly all actives have a fitted effect of over 60% in size
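L3MBTL1 50 nM + b-AHA-H3(1-15)K9me1 75 nM, 30 min RT; compound added, 30 min RT; streptavidin donor/Ni-chelate acceptor beads 10 ug/mL each final, 30 min RT dark; AlphaScreen read.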
BAZ2B inh = qHTS Assay for Inhibitors of BAZ2B; AlphaScreen BAZ2B-H3K14Ac peptide displacement; AID 504333, 2011; actives 4.4% (n = 360,000); Bromodomain adjacent to zinc finger domain protein 2B (Homo sapiens), Q9UIF8; Potency, µM (titrated, usually from 114 µM), actives largely listed as inhibitors; note: nearly all actives have a fitted effect of over 60% in size
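Compounds, titrated to a top concentration of 110 uM, were incubated 30 min at room temperature with preformed BAZ2B/acetyl-K14 H3 peptide complex (50 nM each). Proximity signal was measured by AlphaScreen after 20 min with beads.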
HP1b chromo inh = HTS for Inhibitors of HP1-beta Chromodomain Interactions with Methylated Histone Tails; Chromobox protein homolog 1 (Homo sapiens), P83916; AlphaScreen HP1-beta / biotin-H3K9me3 peptide binding; actives 0.56% (n = 390,000); Potency, µM (highest dose often 114 µM), usual class: inhibitors; note: nearly all actives have a fitted effect of over 70% in size
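Compound inhibition of the preformed complex between 50 nM HP1-beta and 50 nM biotinylated H3K9me3 peptide was read by AlphaScreen. Buffer was PBS pH 7.4 with 0.01% Tween-20. Incubations ran 30 min at room temperature, with 10 ug/mL donor/acceptor beads.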
Numbers stand for hits; 0 = inactive; ? = inconclusive; - = not tested or not shown; [ ] = remark or other dose. Calls come from the whole dose curve; as a rule, active = well fitted inhibition curve with a large enough effect; inconclusive = small, poorly fitted or top-dose-only effect; inactive = no such curve, though single readings can be large or run the other way.

SMILES	JMJD2A Tudor	G9a block	L3MBTL1 block	BAZ2B inh	HP1b chromo inh
Cc1cccc(C(=O)n2c(=S)nc3cc(C)ccn32)c1	40µM	7.9µM	0	0	0
Clc1ccccc1OCCn1ccnc1	4.5µM	10µM	-	79µM	45µM
Cc1ccc(N(C)C(CNS(=O)(=O)c2ccccc2)c2ccccc2)cc1 (centres undefined)	?	?	-	?	0
COc1ccc(N2CCN(CC(O)COc3ccc(C)c(C)c3)CC2)cc1 (centres undefined)	56.2µM	31.6µM	-	44.7µM	?
CCC[n+]1c2ccccc2cc2ccccc21	20µM	3.5µM	-	45µM	0
COc1cccc(CN2CCNC(=O)C2CC(=O)NCCCN2CCCC2=O)c1 (centres undefined)	0	-	-	0	0
O=C(O)c1cccc(NC(=O)c2ccc3c(c2)C(=O)N(Cc2ccco2)C3=O)c1	0	-	0	?	0
O=C(c1ccccc1Cl)n1nc(-c2ccco2)nc1NCc1cccs1	0	0	-	0	0
CCN(CC)S(=O)(=O)c1cc([N+](=O)[O-])ccc1NNC(=O)Nc1ccccc1OC	?	28.2µM	-	?	0
Cc1ccccc1NC(=O)C1C2CCCCC21 (centres undefined)	0	0	0	0	0
CN1CCN(c2ncc3nc(-c4cccc(C#N)c4)c(=O)n(CCC#N)c3n2)CC1	-	0[0.501 µM]	-	-	-
O=c1c(-c2ccccc2)nc2cnc(N3CCNCC3)nc2n1-c1ccccc1	-	0[0.501 µM]	-	-	-
N#Cc1c(-n2cccc2/C=N/O)sc2c1CCCC2	45µM	?	0	45µM	?
COc1ccc(CN2CCN(Cc3ccco3)CC2)cc1	4µM	?	-	20µM	20µM
COCCOC(=O)C1=C(C)N(c2ccccc2)C(=S)NC1c1ccccc1C(F)(F)F (centres undefined)	?	0	0	0	0
COC(=O)c1nccnc1N	0	-	-	-	0
CCC(CC)=NNc1cccc([N+](=O)[O-])c1	0	?	0	?	0
COc1ccc(CCN(C)Cc2c(O)ccc3ccccc23)cc1OC	50µM	8.9µM	-	0	0
CC1CCN(S(=O)(=O)c2cn(CC(=O)Nc3ccc(F)c(Cl)c3)c(=O)c3ccccc23)CC1	0	0	-	0	0
O=C(c1ccco1)N(Cc1cccs1)c1ccc(F)cc1	0	0	-	0	0
Nc1nn2c(-c3ccccc3)cc(=O)[nH]c2c1N=Nc1ccc(Br)cc1	28µM	0	0	0	?
CN1CCN(CCC(=O)Nc2ccccc2)CC1	0	-	0	0	0
O=C(O)c1cc(N(Cc2ccccc2O)Cc2cc(O)ccc2O)ccc1O	-	2.24µM	-	-	-
Oc1ccc(Br)cc1C=Nc1ccc(Cl)cc1	0	0	-	-	0
CSc1ccc(CNc2ccc(C)c(C)c2)cc1	40µM	89µM	0	50µM	?
SMILES	JMJD2A Tudor	G9a block	L3MBTL1 block	BAZ2B inh	HP1b chromo inh
CC(=O)N1CCc2c(sc3nc(SCC(N)=O)n(-c4ccc(F)c(Cl)c4)c(=O)c23)C1	0	?	-	0	0
C=CCNC(=S)NNC(=O)COc1cccc(Cl)c1	0	25.1µM	0	0	0
Cc1nc2sc(C(c3ccco3)N3CCN(c4ccccc4)CC3)c(O)n2n1 (centres undefined)	0	45µM	0	0	0
C=CCN1C=CC=C/C1=C1\SC(=S)N(C)C1=O	0	?	-	?	?
c1ccc(OCCOCCOc2ccccc2)cc1	0	-	-	-	0
COc1cc(CNC2CCCCC2OC)cc(OC)c1OC (centres undefined)	?	11µM	0	?	?
CC1CCN(C2=C(NS(=O)(=O)c3ccc(Br)cc3)C(=O)c3ccccc3C2=O)CC1	8.9µM	8.9µM	-	4.5µM	6.3µM
Cc1cc2c(s1)c1cnn(Cc3c(Cl)ccc(C)c3F)c(=O)c1n2C	0	-	-	-	-
COc1ccc(NN=Nc2nc3c([nH]2)c(=O)n(C)c(=O)n3C)cc1	8.9µM	-	0	56µM	4.5µM
Cc1[nH]n(-c2ccccc2)c(=O)c1C(C[N+](=O)[O-])c1ccc(F)cc1 (centres undefined)	0	44.7µM	0	?	0
O=C(Nc1nnc(-c2ccco2)s1)C1CC1	?	50µM	0	?	0
Cc1cc(C)cc(OCC(=O)Nc2ccc(S(=O)(=O)Nc3onc(C)c3C)cc2)c1	0	?	-	0	0
O=C1NCC(c2ccccc2)C1C(=O)N/N=C\c1ccc(-c2cccc(Cl)c2Cl)o1 (centres undefined)	?	13µM	-	?	0
Cc1ccc(C(=O)NCC(=O)OCC(=O)c2cccc3ccccc23)cc1	0	-	-	-	0
Cc1ccn2c(=O)cc(COc3ccc(NC(=O)C(C)(C)C)cc3)nc2c1	0	0	-	0	0
CCn1c(SCC(=O)c2cc(OC)ccc2OC)nnc1C1CC1	0	50.1µM	0	0	0
CCN1CCN(c2ncc3c(n2)CCN(Cc2cc(F)cc(F)c2)C3)CC1	79.4µM	?	-	50.1µM	0
CC1=C(C(=O)Nc2cc(Cl)ccc2C)C2(CCCCC2)OC1=O	0	0	-	0	0
COc1cc(C2C(C(=O)C(C)(C)C)=C(O)C(=O)N2Cc2ccccc2)ccc1O (centres undefined)	?	-	0	?	0
Cc1ccccc1Cn1cnc2nc3c(cc2c1=O)CC(C)CC3 (centres undefined)	0	0	-	0	0
Cc1ccc(C(=O)C[n+]2ccccc2)cc1	0	14µM	-	0	0
CN1CCN(c2nc3c(c(=O)[nH]c(=O)n3C)n2Cc2ccccc2)CC1	0	0	0	?	0
CC(=O)O[C@@]12CO[C@@H]1C[C@H](O)[C@@]1(C)C(=O)[C@H](O)C3=C(C)[C@@H](OC(=O)C(O)[C@@H](NC(=O)OC(C)(C)C)c4ccccc4)C[C@@](O)([C@@H](OC(=O)c4ccccc4)[C@H]21)C3(C)C (some centres undefined)	-	0[12.7 µM]	-	-	-
O=C(CNc1ccc2ccccc2c1)N/N=C/c1ccccn1	0	4µM	0	0	0
CCN=c1scc(-c2ccco2)n1/N=C/c1ccc(O)cc1	56µM	35µM	-	50µM	?
Cc1cc(Nc2ccc(O)cc2)ccc1N	?	0[0.501 µM]	0	6.3µM	11µM
